Assay results published in PubChem BioAssay (EPA / NIEHS).
More than one record can exist for a structure, and the calls need not agree. Active and inactive are the calls of the source. How the source made its calls: active means hit-call score of the fitted dose curve at least 0.9, where 1 is the maximum; inactive means score below 0.9.

read-out: E-selectin (Homo sapiens) (UniProt P16581); assay: BSK_SAg_Eselectin: BioMAP Diversity Plus: SAg Assay for Eselectin Biomarker Activity (AID 2283091); conditions: primary human HUVEC with PBMC; actives raise or lower the signal
Procedure: BSK_SAg is a cell-based, multiplexed-readout assay that uses umbilical vein endothelium and peripheral blood mononuclear cells, a human vascular primary cell co-culture, with measurements taken at 24 hours after chemical dosing in a 96-well plate.BSK_SAg_Eselectin is an assay component measured in the BSK_SAg assay. It measures E-selectin antibody related to regulation of gene expression using ELISA technology.Data from the assay component BSK_SAg_Eselectin was analyzed into 1 assay endpoint. This assay endpoint, BSK_SAg_Eselectin, was analyzed with bidirectional fitting relative to DMSO as the negative control and baseline of activity. Using a type of binding reporter, gain or loss-of-signal activity can be used to understand changes in the signaling as they relate to the gene SELE. Furthermore, this assay endpoint can be referred to as a primary readout, because this assay has produced multiple assay endpoints where this one serves a signaling function. To generalize the intended target to other relatable targets, this assay endpoint is annotated to the cell adhesion molecules intended target family, where the subfamily is selectins.
The levels of cell surface (or secreted, indicated by the prefix "s") biomarker endpoints were measured by ELISA. Overt cytotoxicity to cells in confluent adherent cultures (all systems other than the BT system) was assessed by measuring total protein levels using sulforhodamine B (SRB) staining in parallel cultures at the time of biomarker measurements, indicated as SRB endpoints. For proliferation assays for adherent cell types, individual cell types are cultured at sub-confluence and relative cell numbers quantified by SRB staining at time points optimized for each system (48 h: 3C and CASM3C systems; 72 h: BT and HDF3CGF systems; 96 h: SAg system). SRB was performed by staining cells with 0.1% SRB after fixation with 10% TCA and reading wells at 560 nm.Viability and proliferation of PBMC (T cells) was quantified by Alamar Blue reduction for the SAg and BT systems. For PBMC viability (referred to as PBMC Cytotoxicity within the assay endpoint names), cells were plated (75,000/well in a 96-well plate) and then chemical samples added for 1 h before addition of activators, SEB and TSST-1 (20 ng/mL final concentration each). Cells were incubated for 90 h. Then, Alamar Blue (20 uL/well) (Invitrogen, Cat DAL1100) was added for 6 h, and the plates were read with a fluorescence microplate reader at 546/580 nm (excitation/emission). For PBMC proliferation, cells were plated and activated as above but incubated for only 16 h prior to addition of Alamar Blue. Plates were read after 6 h.

E-selectin (Homo sapiens), sequence (P16581 whole entry, looked up): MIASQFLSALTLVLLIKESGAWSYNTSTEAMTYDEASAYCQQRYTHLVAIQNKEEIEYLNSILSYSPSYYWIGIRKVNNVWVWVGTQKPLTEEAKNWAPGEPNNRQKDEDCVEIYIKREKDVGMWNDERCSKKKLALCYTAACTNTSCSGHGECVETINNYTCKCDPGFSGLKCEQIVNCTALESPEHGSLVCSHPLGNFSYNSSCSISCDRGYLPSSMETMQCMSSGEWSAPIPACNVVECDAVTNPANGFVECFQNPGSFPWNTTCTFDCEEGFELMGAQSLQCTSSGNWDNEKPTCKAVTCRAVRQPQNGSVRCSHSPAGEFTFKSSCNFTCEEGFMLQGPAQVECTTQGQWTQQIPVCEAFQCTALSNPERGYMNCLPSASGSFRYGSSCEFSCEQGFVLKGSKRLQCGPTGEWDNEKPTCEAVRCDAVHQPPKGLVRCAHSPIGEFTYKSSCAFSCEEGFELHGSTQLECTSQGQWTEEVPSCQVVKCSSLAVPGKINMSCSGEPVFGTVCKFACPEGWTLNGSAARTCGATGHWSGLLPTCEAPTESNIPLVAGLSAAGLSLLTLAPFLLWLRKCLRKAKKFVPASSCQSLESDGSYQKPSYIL

| Structure (SMILES) | outcome | AC50 |
| --- | --- | --- |
| C[C@@H]1CCN(C(=O)[C@H](CCCN=C(N)N)NS(=O)(=O)c2cccc3c2NC[C@H](C)C3)[C@@H](C(=O)O)C1 | inactive | – |
| CC(CN=Cc1ccccc1O)N=Cc1ccccc1O (stereo not given) | inactive | – |
| CC(C=O)Cc1ccc(C(C)(C)C)cc1 (stereo not given) | inactive | – |
| c1ccc2cc(Nc3ccc(Nc4ccc5ccccc5c4)cc3)ccc2c1 | inactive | – |
| CCCCOC(=O)CCCCCCCC(=O)OCCCC | inactive | – |
| CCC(C)c1cc([N+](=O)[O-])cc([N+](=O)[O-])c1OC(=O)OC(C)C (stereo not given) | – | 12.2 µM (active) |
| C=C(C)C(=O)OCCOCCOCCOC(=O)C(=C)C | inactive | – |
| CC(C)(C)CC(C)(C)c1ccc(OCCOCC[N+](C)(C)Cc2ccccc2)cc1 | – | 3.59 µM (active) |
| IC(I)I | inactive | – |
| Cc1cc(CCC(=O)OCCOCCOCCOC(=O)CCc2cc(C)c(O)c(C(C)(C)C)c2)cc(C(C)(C)C)c1O | inactive | – |
| CCOC(=O)C(C#N)=C(c1ccccc1)c1ccccc1 | inactive | 29.8 µM (active) |
| CCCCCC(C=O)=Cc1ccccc1 | inactive | – |
| O=C1OC[C@H](Cc2cccc(O)c2)[C@H]1Cc1cccc(O)c1 | inactive | – |
| O=C1c2ccccc2C(=O)c2c(O)ccc(O)c21 | – | 1.21 µM (active) |
| COc1cc(Cl)c(OC)cc1N | inactive | – |
| CC=Cc1ccc(OCC)c(O)c1 | inactive | – |
| c1ccc(Oc2ccccc2)cc1 | inactive | – |
| C=CC(C)(O)CCC=C(C)C (stereo not given) | inactive | – |
| COc1ccc(CCN2CCC(Nc3nc4ccccc4n3Cc3ccc(F)cc3)CC2)cc1 | inactive | – |

| Structure (SMILES) | outcome | AC50 |
| --- | --- | --- |
| C1=CC2C3C=CC(C3)C2C1 (stereo not given) | inactive | – |
| O=C1OC2(c3ccccc31)c1ccc(O)c(Br)c1Oc1c2ccc(O)c1Br | – | 26 µM (active) |
| CC1(C)C2=CCCC(C)(C)[C@]23CC[C@H]1C3 | inactive | – |
| CCCCCCC(CO)CCCC (stereo not given) | inactive | – |
| CS(=O)(=O)c1ccc(C2=C(c3ccccc3)C(=O)OC2)cc1 | inactive | – |
| C=C(C)C(=O)OCC(CC)(COC(=O)C(=C)C)COC(=O)C(=C)C | – | 19.7 µM (active) |
| C=C(C)[C@H]1CC=C(C)C(=O)C1 | inactive | – |
| O=CN1CCOCC1 | inactive | – |
| CCCCN(CCCC)C(=O)N(CCCC)CCCC | – | 9.94 µM (active) |
| COc1ccc(OC)c(N=Nc2c(O)ccc3ccccc23)c1 | inactive | – |
| CN(c1nccc(=O)[nH]1)C1CCN(c2nc3ccccc3n2Cc2ccc(F)cc2)CC1 | inactive | – |
| CCN(CC)C(=O)N(CC)CC | inactive | – |
| CSCCC=O | inactive | – |
| O=C(Nc1ccc2c(O)c(N=Nc3ccc(N=Nc4ccc(S(=O)(=O)O)cc4)cc3)c(S(=O)(=O)O)cc2c1)c1ccccc1 | inactive | – |
| Oc1c(Cl)cc(Cl)c(Cl)c1Cc1c(O)c(Cl)cc(Cl)c1Cl | – | 3.17 µM (active) |
| CC(=O)C1(C)CC2=C(CCCC2(C)C)CC1C (stereo not given) | – | 15.5 µM (active) |
| CC(=O)Nc1ccc(C(=O)CCl)cc1 | – | 5.34 µM (active) |
| CC1(C)CCC[C@]2(C)[C@H]3CCO[C@]3(C)CC[C@@H]12 | inactive | 26.4 µM (active) |
| CN(C)C(=S)SC(=S)N(C)C | inactive | – |
